Screening data (PubChem)
RAD52 inh: blocks human RAD52 DNA annealing | P43351 | recombinant RAD52 DNA annealing, FRET fluorescence | inhibition, % at 18.7 µM | 360,000 compounds, 0.46% hits;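 active = every replicate showing at least 50% inhibition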
AF4-AF9 inh: MLL-AF4/AF9 protein interaction inhibition | AlphaScreen, biotin-AF4 peptide binding to FLAG-AF9 | 350,000 compounds, 0.47% hits | inhibition, % at 10 µM | P42568;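 active = every replicate reaching a set inhibition limit, whatever the replicate mean, cut at about 25% in these data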;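 also: 0% = plate neutral control median and 100% = total signal loss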
DENV2 CPE: protects cells from dengue virus 2 cytopathic effect. DENV2-infected cells, cytopathic effect rescue, plate reader. CPE inhibition, % at 9.99 µM. 350,000 compounds, 1.7% hits; in the data active = CPE inhibition above about 20%, passing the limit was not always enough; tested in BHK-21 cells;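 also: 0% = median of neutral control wells and 100% = median of positive control wells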
ERAP1 inh: ERAP1 (human) enzyme inhibition. 340,000 compounds, 0.15% hits. AID 652197. Q9NZ08. inhibition, % at 10.7 µM. recombinant ERAP1, Leu-AMC fluorescence, 60 min;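 active = mean replicate inhibition of at least 30%, or all replicates individually reaching that 30% level; inactive = mean below 30% and not every replicate reaching it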;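 also: 0% = neutral control wells and 100% = L-leucinethiol positive control wells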
Target sequence (Q9NZ08 whole entry, looked up): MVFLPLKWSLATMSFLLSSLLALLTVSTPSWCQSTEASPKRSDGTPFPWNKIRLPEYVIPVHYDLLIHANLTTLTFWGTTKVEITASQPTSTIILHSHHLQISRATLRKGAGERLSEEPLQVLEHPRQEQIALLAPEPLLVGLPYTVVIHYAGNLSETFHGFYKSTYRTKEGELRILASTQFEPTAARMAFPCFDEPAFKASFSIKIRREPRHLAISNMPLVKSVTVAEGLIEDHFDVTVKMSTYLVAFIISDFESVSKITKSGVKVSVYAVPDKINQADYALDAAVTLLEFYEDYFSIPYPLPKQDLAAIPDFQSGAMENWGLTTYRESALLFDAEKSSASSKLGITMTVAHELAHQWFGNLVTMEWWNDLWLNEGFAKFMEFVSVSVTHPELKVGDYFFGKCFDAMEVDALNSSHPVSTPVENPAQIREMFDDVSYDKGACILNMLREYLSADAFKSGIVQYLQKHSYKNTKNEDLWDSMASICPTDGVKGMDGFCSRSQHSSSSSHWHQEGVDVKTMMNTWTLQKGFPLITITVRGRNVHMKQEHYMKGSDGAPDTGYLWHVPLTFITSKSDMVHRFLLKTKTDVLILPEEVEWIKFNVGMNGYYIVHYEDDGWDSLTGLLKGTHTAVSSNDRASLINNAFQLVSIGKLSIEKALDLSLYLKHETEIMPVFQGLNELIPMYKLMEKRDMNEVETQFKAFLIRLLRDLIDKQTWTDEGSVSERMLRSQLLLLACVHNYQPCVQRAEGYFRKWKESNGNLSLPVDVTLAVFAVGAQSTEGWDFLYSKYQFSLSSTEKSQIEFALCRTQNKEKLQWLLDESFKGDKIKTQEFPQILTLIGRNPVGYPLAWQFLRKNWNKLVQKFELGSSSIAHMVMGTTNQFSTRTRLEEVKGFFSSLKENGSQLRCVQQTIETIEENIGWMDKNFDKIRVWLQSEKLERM
FGF22 binding: FGF22 (human) thermal shift binding; recombinant FGF22 thermal shift, SYPRO orange fluorescence; percent of sucrose octasulfate shift, DMSO zero; activity (Tm shift, normalised), % at 9.99 µM; Q9HCT0; 340,000 compounds, 1.5% hits;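 active = mean Tm shift, scaled 0 neutral to 100 positive control, at about 1.3% or above, every replicate too, limit read from the data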
* marks the source's active call; other numbers are inactive results; ? = inconclusive; . = no result shown; ! = not active in a repeat. Most compounds without a hit are left out; they make up all but 4% or so of the library.

SMILES	RAD52 inh	AF4-AF9 inh	DENV2 CPE	ERAP1 inh	FGF22 binding
COC(=O)Cc1ccc(OC2(C)CCN(Cc3csc4ccccc34)C2)cc1 (centres undefined)	-9.9	4.6	25.7*	-2.2	-0.1
O=C(NCCOc1ccccc1)C1CCCCC1	-7.8	-1.7	0.7	4.1	43.0*
COc1ccc(-c2cc(-c3ccccc3)c(-c3ccccc3)nn2)cc1	-19.8	10.6	?	-1.5	0.2
C#CCOCCOCCOCCNc1nc(OC)nc(N2CCN(C(=O)[C@H](CCC(=O)O)n3cc(C(N)CO)nn3)CC2)n1 (some centres undefined)	-4.1	1.1	23.1*	.	0.5
C[C@@H]1CN([C@H](C)CO)C(=O)c2cc(NS(C)(=O)=O)ccc2O[C@@H](C)CCCCO[C@H]1CN(C)Cc1ccc(C(F)(F)F)cc1	.	.	10.1	.	-0.3
C=CCN1C(=O)[C@@]2(O[C@@H](CCn3cc([C@H](O)c4ccccc4)nn3)[C@H]([Si](C)(C)c3ccc(OC)cc3)[C@H]2C)c2cc(N3CCOC3=O)ccc21	24.7	-0.1	41.6*	1.9	0.2
Cc1cccc(C(=O)OC(C)CN2C(C)CCCC2C)c1 (centres undefined)	-16.1	5.3	7.1	-3.3	-0.3
COc1ccc(CN(C)C[C@@H]2OCCCC[C@@H](C)Oc3ccc(NS(=O)(=O)c4ccc(Cl)cc4)cc3C(=O)N([C@H](C)CO)C[C@H]2C)cc1	33.0	9.2	70.4*	-4.6	0.1
CCCN1[C@H](C(=O)NCC(F)(F)F)[C@@H](CO)[C@@H]2Cn3c(ccc(-c4ccccc4)c3=O)[C@@H]21	-8.9	0.8	92.3*	2.0	0.1
COc1ccc(S(=O)(=O)N2CC[C@@H]3[C@H]2c2cc(-c4ccc(C#N)cc4)ccc2N[C@@H]3CO)cc1	-116.9	6.7	4.5	0.5	-0.7
O=C(O)CN1CCNCCN(CC(=O)O)CCNCC1	-4.8	4.2	19.8	5.7	42.9*
C[C@H](NC(=O)[C@@H]1[C@@H](CO)[C@@H]2Cn3c(ccc(-c4ccccc4F)c3=O)[C@H]1N2C)c1ccccc1	-7.6	0.2	2.4	-2.7	0.1
O=C(O)c1c(-c2ccccc2)c(-c2ccccc2)nc2ccccc12	-8.3	-10.9	-1.5	-3.4	43.1*
O=C(Nc1cc(F)ccc1F)N1CC(=O)N2[C@H](CO)[C@H](c3ccc(-c4cccnc4)cc3)[C@@H]2C1	-8.1	-1.3	29.5*	0.0	.
CC(C)(CO)CN1CCC(n2nccc2NC(=O)C2CCCC2)CC1	-8.1	-5.9	1.0	-2.0	0.0
CCN(CC)CCN1CCN(c2cncc(-c3ccc4ccccc4c3)n2)CC1	45.9	18.2	-4.9	1.7	0.1
CC(=O)N1[C@@H]2Cn3c(ccc(-c4ccccc4)c3=O)[C@H]1[C@@H](C(=O)N1CCCCC1)[C@@H]2CO	58.9*	0.4	-1.3	-0.1	-0.1
O=C(NCC[C@H]1CC[C@H](NS(=O)(=O)Cc2ccccc2)[C@@H](CO)O1)C1CC1	2.3	-1.2	0.4	-2.1	0.2
COc1cc(/C=C2\CCCc3c2nc2ccccc2c3C(=O)O)cc(Br)c1O	-50.6	7.5	17.4	4.5	20.9*
O=C(CNC(=O)c1ccco1)OCC(=O)c1ccccc1Cl	5.5	-1.3	4.1	2.7	0.6
Cc1ccc(CN2CCN(CC(=O)N3CCC(C(N)=O)CC3)C2=O)cc1	3.0	41.5*	?	3.7	-0.1
CN(Cc1ccccc1)C(=O)c1ncn(C)c1C(=O)N(C)Cc1ccccc1	-7.4	-5.7	6.3	30.8*	-0.1
CC(C)CC#Cc1ccc2c(c1)O[C@H](CN(C)C(=O)c1ccccc1F)[C@H](C)CN([C@H](C)CO)S2(=O)=O	9.5	-0.3	-15.7	2.2	-0.4
O=C(O)C1C=CC(C(=O)O)c2ccccc21 (centres undefined)	-3.5	-2.6	1.4	0.9	43.8*
O=C1C[C@@H](c2ccc(O)cc2)Oc2cc(O)cc(O)c21	-15.9	-1.9	102.8*	-2.2	0.2
SMILES	RAD52 inh	AF4-AF9 inh	DENV2 CPE	ERAP1 inh	FGF22 binding
CCNc1nc(NCC)nc(C(=O)OCCO)n1	-0.3	7.4	28.8*	0.1	-0.2
C[C@H]1CCCCO[C@H](CN(C)C(=O)Nc2ccc(F)cc2)[C@@H](C)CN([C@@H](C)CO)C(=O)c2cc(NC(=O)c3ccccc3)ccc2O1	15.4	1.6	-5.6	-0.8	0.0
C[C@@H]1CN([C@@H](C)CO)C(=O)c2cc(NC(=O)Cc3ccccc3)ccc2O[C@@H](C)CCCCO[C@H]1CN(C)C(=O)c1ccncc1	-5.1	0.9	-10.5	-5.9	0.0
COc1ccc(NC(=O)c2cc(C3CCCCN3C(=O)c3cc(F)ccc3C)on2)c(C)c1 (centres undefined)	-8.8	1.6	2.7	-2.0	0.0
Cc1ccc(S(=O)(=O)N2[C@@H]3CNC[C@H]2C3c2ccc(-c3cccc(C#N)c3)cc2)cc1 (some centres undefined)	52.7*!	-1.1	-8.4	2.4	.
CC1(C)Cc2c(c(N3CCOCC3)nc3sc4c(NCC5CCCO5)nnnc4c23)CS1 (centres undefined)	-9.6	26.1*	2.6	-1.8	-0.2
OCCC1CN(Cc2cnc(-c3ccc(Cl)cc3)nc2)CCN1C1CCCCC1 (centres undefined)	3.4	2.4	50.5*	.	0.2
COc1ccc([C@@H]2CC=C(C(=O)O)[C@H](c3cccc(Cl)c3)N2S(=O)(=O)c2ccc(C)cc2)cc1OC	-15.0	-6.8	-9.6	6.1	-0.2
COCCCn1c(C(=O)NCCN2CCOCC2)cc2c(=O)n3ccccc3nc21	1.2	-1.8	11.9	41.7*	-0.1
COc1ccc(C(=O)NC(=S)NNC(=O)c2ccc(NC(C)=O)cc2)cc1Br	-11.2	-0.4	10.2	4.1	43.0*
COc1ccc2c3c([nH]c2c1)[C@H](CO)N(C(=O)Nc1ccc(F)cc1)CC31CCN(Cc2cc(F)ccc2F)CC1	14.3	3.5	7.9	-1.0	0.1
COc1ccc2c3c(n(C)c2c1)[C@H](CO)N(Cc1nccs1)CC31CN(C(C)=O)C1	6.8	-10.8	-7.4	-6.0	-0.1
C=Cc1ccc(Cn2c(C)c(C(=O)NCc3cccc(C(F)(F)F)c3)sc2=O)cc1	-22.9	-1.4	57.1*	.	0.0
Cc1nc2ccccc2n1CC(O)COc1ccc(Br)cc1 (centres undefined)	-12.4	0.9	-4.1	-3.5	43.9*
C[C@@H]1CN([C@@H](C)CO)C(=O)c2cc(/C=C/c3ccccc3)cnc2O[C@H]1CN(C)Cc1cccnc1	7.8	5.0	-7.6	-1.0	0.2
OCCC1CN(Cc2nc3c(s2)CCCC3)CCN1Cc1ccccc1 (centres undefined)	-1.8	5.3	-9.8	0.8	-0.3
O=C(C[C@H]1CC[C@@H]2[C@H](COC[C@H](O)CN2S(=O)(=O)c2ccccc2)O1)NCc1ccc(-c2ccccc2)cc1	56.0*	10.8	11.9	-0.8	0.0
C[C@@H]1CN([C@@H](C)CO)C(=O)c2cc(C#C[C@@H](C)O)cnc2O[C@H]1CN(C)C(=O)CN1CCOCC1	-5.8	-2.3	-5.7	7.3	-0.4
